Test [1] in a line: Primary qHTS for inhibitors of nuclear receptor binding SET domain protein 2 (NSD2) in an RCH-ACV wild type WT cells (2C) (AID 1645877). Note: nearly all actives have a fitted effect of over 70% in size. Note: potency is the fitted concentration of half-maximal effect. In general terms: Quantitative high-throughput screening tests each substance at several concentrations.
Test [2] addresses Glutathione peroxidase 1 (Homo sapiens) (UniProt P07203). Kind of test: Primary qHTS Assay for Inhibitors of Recombinant Selenoprotein Glutathione Peroxidase 1 (GPX1) (AID 1845191). For activity, negative = inhibition: % is set by controls: 0 for no effect and ±100 for the full control effect. Note: nearly all actives have a fitted effect of over 65% in size. Note: potency is the fitted concentration of half-maximal effect. In a few lines:
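Recombinant GPX1 (10 nM final) was preincubated with compound for 30 min at room temperature, then reacted with 1 mM GSH, 0.5 mM CHP, 0.5 mM NADPH and 100 nM glutathione reductase; NADPH fluorescence (340/450 nm) was read at 0 and 15 min.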

Test [3] has as its target Phospholipid hydroperoxide glutathione peroxidase GPX4 (Homo sapiens) (UniProt P36969). Kind of test: Primary qHTS Assay for Inhibitors of Recombinant Selenoprotein Glutathione Peroxidase 4 (GPX4) (AID 1845192). For activity change, negative = inhibition: series mostly up to about 50 µM; % is set by controls: 0 for no effect and ±100 for the full control effect. Note: nearly all actives have a fitted effect of over 65% in size. The method, boiled down: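 GR-coupled readout: 100 nM GR, 1 mM GSH, 0.5 mM NADPH; NADPH fluorescence (ex 340/em 450 nm) read at t=0 and after 15 min RT. GPX4 200 nM, preincubated 30 min with compound; substrate 0.5 mM CHP.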

Test [4] deals with Luciferin 4-monooxygenase (Photinus pyralis) (UniProt P08659). Briefly: Primary firefly luciferase (FLuc) qHTS assay for identification of artifact compounds. (AID 1845220).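 For activity change, negative = inhibition: series mostly up to about 54 µM; plate controls were DMSO vehicle for no effect and no enzyme for full effect.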 Note: nearly all actives have a fitted effect of over 60% in size. In a few lines: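 Reaction readout was CCD-imaged luminescence, taken 5 min after adding 10 nM purified firefly enzyme to compound-treated wells holding 10 uM luciferin and ATP in pH 7.6 buffer.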
A short description of test [5]: Primary fluorescence-based thiol-reactive (MSTI) qHTS assay for identification of artifact compounds. (AID 1845221).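 For activity change, negative = thiol reactive: series mostly up to about 54 µM; thiol-reactive compounds lower the probe fluorescence signal.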 Note: nearly all actives have a fitted effect of over 65% in size. Note: potency is the fitted concentration of half-maximal effect. The method, boiled down: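 First, 4 uM MSTI in 2% DMSO/PBS pH 7.4 was dispensed; next, compounds were added; then plates sat 1 h at room temperature without light. Finally, emission at 598 nm was recorded.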
In test [6] the test system is Nanoluciferase (engineered Oplophorus gracilirostris luciferase). Kind of test: Primary Nanoluciferase (NLuc) qHTS assay for identification of artifact compounds. (AID 1845222).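 Note: NLuc secreted into diluted conditioned medium of S16 cells; series mostly up to about 54 µM; 0% = DMSO and -100% = no enzyme.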 In a few lines:
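Concentration-response data were obtained by luminescence after 5 min with Nano-Glo substrate at 1:100. The enzyme was diluted S16 NLuc-expressing cell medium, preincubated with compound for 15 min at RT. Curves were fitted with a 4-parameter Hill model.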

A short description of test [7]: Primary redox qHTS assay for identification of artifact compounds. (AID 1845223).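 Note: 0% = DMSO and 100% = reference compound.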 In a few lines: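 Amplex Red (25 uM) and HRP (250 mU/mL) in HBSS, with compounds for 15 min, then 250 uM DTT for 30 min, room temperature, dark. Fluorescence 525/598 nm read; normalized to DMSO and 10 uM DA3003; Hill fit.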

“And” between values parts separate entries of the source, which are not always exact repeats. Identical values can stand only once. Values without a mark were called inactive. Results filed as inconclusive are left out. The source made the active and inactive calls. Calls come from the whole dose curve; as a rule, active = well fitted curve in the direction sought with a large enough effect; inconclusive = small, poorly fitted or top-dose-only effect, or another doubt; inactive = no such curve, though single readings can be large; an effect the other way counts as inactive or inconclusive.

Glutathione peroxidase 1 (Homo sapiens), sequence (P07203 whole entry, looked up): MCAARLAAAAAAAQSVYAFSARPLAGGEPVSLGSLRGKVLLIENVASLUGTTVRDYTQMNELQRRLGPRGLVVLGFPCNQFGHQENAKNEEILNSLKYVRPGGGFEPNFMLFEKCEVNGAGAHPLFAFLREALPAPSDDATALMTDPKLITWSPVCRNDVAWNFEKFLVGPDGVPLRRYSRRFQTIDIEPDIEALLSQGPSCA
Phospholipid hydroperoxide glutathione peroxidase GPX4 (Homo sapiens), sequence (P36969 whole entry, looked up): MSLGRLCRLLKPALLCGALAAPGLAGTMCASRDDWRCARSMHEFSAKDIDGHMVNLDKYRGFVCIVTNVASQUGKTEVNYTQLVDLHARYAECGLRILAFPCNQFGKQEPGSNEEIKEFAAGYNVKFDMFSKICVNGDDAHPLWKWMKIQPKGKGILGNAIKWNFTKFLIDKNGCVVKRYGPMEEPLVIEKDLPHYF

Regarding `CC1CCC2(OC1)OC1CC3C4CC=C5CC(O)CC(O[C@@H]6OC[C@@H](O)[C@H](O)[C@H]6O)C5(C)C4CCC3(C)C1(O)C2C` (some centres not stated), the Potency result in test [1], in test [2], in test [3], in test [4], in test [5] and in test [6] was “inactive” throughout. The Potency result in test [7] was “inactive”.

Consider `C[C@@H]1CC[C@]2(C(=O)OC3OC(CO)C(O)C(O)C3O)CC[C@]3(C)C(=CCC4[C@@]5(C)CC[C@H](O)[C@](C)(C(=O)O)C5CC[C@]43C)C2[C@]1(C)O` (some centres not stated), for which the Potency result in test [1], in test [2], in test [3], in test [4], in test [5] and in test [6] was “inactive” throughout.

In the case of `CC1(O)CCCC2(C)C1CCC13CC(CO)C(CCC12)C3` (configuration not stated), the Potency result in test [1], in test [2], in test [3], in test [4], in test [5] and in test [6] was “inactive” each time. The Potency result in test [7] is “inactive”.

As to `COCCN1CCN(Cc2ccc(-c3n[nH]c4c3C(=O)c3c(NC(=O)NN5CCOCC5)cccc3-4)cc2)CC1`, the Potency in test [1] is 36.5 nM (active) and 52.5 nM (active). In addition, the Potency entry in test [2], in test [3], in test [4], in test [5], in test [6] and in test [7] was “inactive” each time.

For the compound `Nc1ncnc2c1ncn2CCNCCCCCO`, the Potency result in test [1], in test [2], in test [3], in test [4], in test [5] and in test [6] was “inactive” in each case. The Potency result in test [7] was “inactive”.

Consider `C=C1CCC2C(C)(COC(C)=O)CCCC2(C)C1CCC(C)CC(=O)O` (configuration not stated), for which the Potency result in test [1], in test [2], in test [3], in test [4], in test [5] and in test [6] was “inactive” each time. The Potency result in test [7] was “inactive”.

In the case of `CCCCc1ccc(C(=O)Nc2cc(-c3ccc(Cl)cc3)nn2-c2ccc(Cl)cc2)cc1`, the Potency result in test [1], in test [2], in test [3], in test [4], in test [5] and in test [6] was “inactive” in each case. Further, the Potency result in test [7] was “inactive”.

For `Cc1nc2sc(C(=O)NCc3ccncc3)c(N)c2c(C)c1Cl`, the Potency result in test [1], in test [3], in test [4], in test [5], in test [6] and in test [7] was “inactive” in each case. Besides, the Potency in test [2] was 12.8 µM (active).

On to `COc1cc(C(=O)OC[C@@]2(O)CO[C@@H](O[C@H]3[C@H](Oc4ccc(C(=O)O)cc4OC)O[C@H](CO)[C@@H](O)[C@@H]3O)[C@@H]2O)ccc1O`, for which the Potency result in test [1], in test [2], in test [3], in test [4], in test [5] and in test [6] was “inactive” throughout. Moreover, the Potency entry in test [7] is “inactive”.

For the compound `C[C@@H]1O[C@@H](O[C@H]2[C@@H]3C=CO[C@@H](O[C@@H]4O[C@H](CO)[C@@H](O)[C@H](O)[C@H]4O)[C@@H]3[C@@]3(CO)O[C@@H]23)[C@H](OC(=O)/C=C/c2ccc(O)c(O)c2)[C@H](O)[C@H]1O`, the Potency entry in test [1], in test [2], in test [3], in test [4], in test [6] and in test [7] was “inactive” throughout. In addition, the Potency in test [5] was 0.793 µM (active).

`COc1cc2c(c(OC)c1CC=C(C)C)C[C@H](c1ccc(O)cc1O)CO2`: the Potency result in test [1], in test [2], in test [3], in test [4], in test [6] and in test [7] was “inactive” throughout. Moreover, in test [5], the Potency was 13.1 µM (active).

As for `C=C1C(=O)O[C@@H]2C[C@H](C)[C@@]3(O)C=C(C(C)=O)[C@]4(CC3C[C@H]12)C(=O)O[C@H]1C[C@@H](C)C(CCC(C)=O)=CC[C@H]14` (some centres not stated), the Potency in test [1] was 8.93 µM (active). Besides, the Potency entry in test [2], in test [3], in test [4], in test [5], in test [6] and in test [7] was “inactive” each time.

For the compound `O=C(O)/C=C/c1ccc(O)c(O[C@@H]2O[C@H](CO)[C@@H](O)[C@H](O)[C@H]2O)c1`, the Potency result in test [1], in test [2], in test [3], in test [4], in test [6] and in test [7] was “inactive” each time. Further, the Potency in test [5] is 4.65 µM (active).

Regarding `CC1(C)CC[C@]2(C(=O)O[C@@H]3O[C@H](CO[C@@H]4O[C@H](CO)[C@@H](O)[C@H](O)[C@H]4O[C@@H]4O[C@H](CO)[C@@H](O)[C@H](O)[C@H]4O)[C@@H](O)[C@H](O[C@@H]4O[C@H](CO)[C@@H](O)[C@H](O)[C@H]4O)[C@H]3O)CC[C@]3(C)C(=CCC4[C@@]5(C)CC[C@@H](O)[C@@](C)(C(=O)O[C@@H]6O[C@H](CO)[C@@H](O)[C@H](O)[C@H]6O)C5CC[C@]43C)[C@@H]2C1` (some centres not stated), the outcome is “inactive [at 9.23 µM]” in test [1] and “inactive [at 9.73 µM]” in test [3]. Also, the activity, negative = inhibition in test [2] was -10.6% [at 9.52 µM]; in test [6] it was 2% [at 11.6 µM]. The activity change, negative = inhibition in test [4] is 2.91% [at 11.6 µM]. In addition, the activity change, negative = thiol reactive in test [5] was 344% [at 11.5 µM]. Besides, the redox activity (% of DA3003) in test [7] is 5.34% [at 11.5 µM].

Values taken from PubChem BioAssay (NCATS).
